PubChem BioAssay (Tox21)
Results filed as inconclusive are left out. Where a call stands in place of a potency, no number is given. Activity calls are given as the source filed them. Calls come from the whole dose curve; as a rule, active = well fitted cell-killing curve with a large enough effect in the repeat runs; inconclusive = weak or mixed curves, or effect the other way; inactive = no such curve, though single readings can be large or run the other way.

experiment: qHTS assay for identifying genotoxic compounds that show differential cytotoxicity against isogenic chicken DT40 cell lines with known DNA damage response pathways - wild type cell line (AID 743012); conditions: DT40 wild type chicken cells viability, CellTiter-Glo, 40 h; series mostly up to 68.4 µM; note: nearly all actives have a fitted effect of over 60% in size
Text: U.S. Tox21 Program National Center for Advancing Translational Sciences [NCATS] NIH Chemical Genomics Center [NCGC] U.S. Environmental Protection Agency [EPA] National Institutes of Environmental Health Sciences [NIEHS] National Toxicology Program [NTP] U.S. Food and Drug Administration [FDA] Tox21 Assay Overview: DNA repair pathways play a critical role in cellular homeostasis by repairing DNA damage induced by endogenous processes and xenobiotics. Isogenic chicken DT40 cell lines deficient in different DNA repair pathways can be used to identify genotoxic compounds and aid in characterizing the nature of the DNA damage induced. Two DNA repair-deficient cell lines with disrupted genes, Rad54/Ku70 or Rev3, were used to screen the Tox21 10K compound library. Possible genotoxicity was based on the presence of a significant increase in cytotoxicity in one or more of the DNA repair-deficient cell lines compared to that observed in the parental DNA repair-proficient cell line. CellTiter Glo viability assay (Promega, Madison, WI) was used to measure cell viability in these cells after compound treatment. This assay includes the data from the wild type cell line.
Tox21 Assay Protocol Summary: 300 DT40 wild type cells in 5 uL/well were dispensed into white, solid-bottom 1536-well plates using a Multidrop Combi (ThermoFisher Scientific, Waltham, MA) dispenser. After the assay plates were incubated at 37 C/5% CO2 for approximately 0.5 hour, 23 nL of compounds dissolved in DMSO, positive controls or DMSO only was transferred into the assay plate by a pintool work station (Kalypsys, San Diego, CA). The assay plates were incubated at 37 C/5% CO2 for 40 hours. After 5 uL per well of CellTiter-Glo reagent was added into each well of the assay plates, the plates were incubated for 30 min at room temperature and the luminescence intensity of the plates was measured using a ViewLux (PerkinElmer, Shelton, CT) plate reader.
Potency is the fitted concentration of half-maximal effect.

Compound | Potency | activity change, negative = cytotoxicity
CCCCCCCCCCCCCCCC/C=C/C1CC(=O)OC1=O (stereo not given) | inactive | –
C[C@@H]1NC(=O)[C@@H](N)CNC(=O)[C@H](C2CCNC(N)=N2)NC(=O)/C(=C/NC(N)=O)NC(=O)[C@H](CNC(=O)C[C@@H](N)CCCN)NC1=O (stereo not given in full) | inactive | –
C[C@H]1COc2c(C3(N)CC3)c(F)cc3c(=O)c(C(=O)O)cn1c23 | inactive | –
N=C(N)S(=O)O | inactive | –
O=C(O)CCCCCCCCCC(=O)O | 30.6 µM (active) | –
Cc1ccc2ccccc2n1 | inactive | –
CC(CC(=O)Cl)CC(C)(C)C (stereo not given) | inactive | –
CC/C=C\CCOC(=O)c1ccccc1 | inactive | –
CCCCc1ccc(Cl)cc1 | inactive | –
Cc1cc(C)c(C)c(C)c1 | inactive | –
Cc1cc(N)no1 | inactive | –
CC(=O)Nc1ccc(S(=O)(=O)Nc2cc(C)on2)cc1 | inactive | –
C=CC(=O)OCCOCCOCC | inactive | –
c1cc2ccc3ccc4ccc5cccc6c(c1)c2c3c4c56 | – | -1.12% [at 3.82 µM] (inactive)
C=CC(=O)CC | inactive | –
CC(=O)SCC(CC(=O)c1ccc(C)cc1)C(=O)O (stereo not given) | inactive | –
Cc1nc2ccc(Cl)cc2[nH]1 | inactive | –
OCCC(F)(F)C(F)(F)C(F)(F)C(F)(F)C(F)(F)C(F)(F)F | inactive | –
BrCCOc1ccccc1 | inactive | –
O=P(O)(O)C(O)(Cc1cccnc1)P(=O)(O)O | inactive | –

Compound | Potency | activity change, negative = cytotoxicity
CCC(=O)OCCOc1ccccc1 | inactive | –
Nc1ccc(C(=O)NCC(=O)O)cc1 | inactive | –
C=C(C)C(=O)OCCCC | inactive | –
CC(C)(C)OC(=O)c1ccccc1C(=O)O | inactive | –
CCCCCCCCC1CO1 (stereo not given) | inactive | –
N=C(N)N1CCc2ccccc2C1 | inactive | –
CC(=O)OC/C=C(/C)CCC=C(C)C | inactive | –
O=C(CCBr)N1CCN(C(=O)CCBr)CC1 | inactive | –
Cc1ccc(OC(=O)CC(C)C)cc1 | inactive | –
CCCC(=O)CC | inactive | –
C/C=C/C(=O)CCCC | inactive | –
CC(C)(C)C(=O)CCc1ccc(Cl)cc1 | inactive | –
O=C1CC2(CCCC2)CC(=O)N1CCNCC1COc2ccccc2O1 (stereo not given) | 21.1 µM (active) | –
CC/C=C\CCCCCCCCCCOC(C)=O | inactive | –
CCN1CCN(C(=O)N[C@@H](C(=O)N[C@@H]2C(=O)N3C(C(=O)O)=C(CSc4nnnn4C)CS[C@H]23)c2ccc(O)cc2)C(=O)C1=O | inactive | –
CCCCN(CCCC)CCCCCCN(CCCC)CCCC | inactive | –
CCCCCC(=O)CC | inactive | –
CC(=O)SC[C@@H](C)C(=O)N1CCC[C@H]1C(=O)N[C@@H](Cc1ccccc1)C(=O)O | inactive | –
N#CC1(N)CCCCC1 | inactive | –
CCOC(=O)c1ccc(N(C)C)cc1 | inactive | –
